According to PubChem BioAssay (NCATS):
Where “and” joins values, the source holds several entries; their conditions need not be identical. Equal entries are not always repeated. Inconclusive results are not listed. Calls of active or inactive are those of the source. Unless noted, calls come from the whole dose curve; as a rule, active = well fitted curve in the direction sought with a large enough effect; inconclusive = small, poorly fitted or top-dose-only effect, or another doubt; inactive = no such curve, though single readings can be large; an effect the other way counts as inactive or inconclusive.

How the values were obtained:
[1] = Cellular Toxicity (caspase-3) HepG2 (AID 654); conditions: HepG2 caspase-3 activation, luminescence, 0% = DMSO only, 100% = tamoxifen; series mostly up to 92.2 µM;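 note: cells exposed to compound for 16 hours before reading; 0% = DMSO alone and 100% = caspase signal from 100 µM tamoxifen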
Procedure, shortened: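 Caspase 3/7 activation is measured as a luminescence increase (aminoluciferin substrate) after 16 h compound exposure of human hepatocarcinoma HepG2 cells. AC50 values are Hill fits, scaled between DMSO baseline and 100 uM tamoxifen stimulation.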

[2] = Cellular Toxicity (caspase-3) Jurkat (AID 655); conditions: Jurkat caspase-3 activation, luminescence, DMSO = 0%, tamoxifen = 100%; series mostly up to 92.2 µM;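 note: cells exposed to compound for 16 h at 37 °C before reading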
Procedure, shortened: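 5000 Jurkat cells/well; compound 16 hr, 37 °C; Caspase-Glo 3/7 added, 20 min RT; luminescence read. Norm: DMSO = 0%, tamoxifen 100 uM = 100%. AC50, Hill model.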

[3] = Cellular Toxicity (caspase-3) HUV-EC-C (AID 656); conditions: HUV-EC-C cells, caspase-3 activation (apoptosis), vehicle = 0, 100 µM tamoxifen = 100%; series mostly up to 92.2 µM
Procedure, shortened: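 qHTS; HUV-EC-C, 1000 cells/well; 5 hr settle, 16 hr cmpd, 37°C; Caspase-Glo 3/7, 20 min RT; luminescence. Norm: DMSO = 0%, tamoxifen 100 uM = 100%. Hill-fit AC50.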

[4] = Cellular Toxicity (caspase-3) SHSY5Y (AID 657); conditions: SH-SY5Y caspase-3 activation, DMSO zero, 10 µM staurosporine = 100%; series mostly up to 91.7 µM;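 note: cells exposed to compound for 16 hours at 37 °C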
Procedure, shortened: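 qHTS, SH-SY5Y, 1500 cells/well, 5 h pre-incubation 37 °C; compound 16 h 37 °C; Caspase-Glo 3/7 1 h RT; luminescence. Norm.: DMSO = 0, 10 uM staurosporine = 100%. Hill fit → AC50.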

[5] = Cellular Toxicity (caspase-3) BJ (AID 658); conditions: BJ fibroblasts, luminescence, normalized: DMSO 0%, staurosporine 100%; series mostly up to 91.7 µM;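 note: cells exposed to compound for 16 hours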
Procedure, shortened: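 qHTS, BJ fibroblasts, 1000 cells/well; 5 hr preincubation, 16 hr compound, 37 °C; Caspase-Glo 3/7 reagent, 1 hr RT; luminescence. DMSO = 0%, 10 uM staurosporine = 100%. Hill-equation AC50.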

[6] = Cellular Toxicity (caspase-3) MRC-5 (AID 659); conditions: MRC-5 cells, luminescence, normalized: DMSO 0%, 10 µM staurosporine 100%; series mostly up to 91.7 µM
Procedure, shortened: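 MRC-5 fibroblasts, 1500/well; 16 h cpd, 37 °C; Caspase-Glo 3/7, 1 h RT; lumi read. Norm: DMSO = 0%, 10 uM staurosporine = 100%. Hill-fit AC50 from qHTS conc-response.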

[7] = Cellular Toxicity (caspase-3) Mesangial (AID 660); conditions: mesangial cells, normalized: DMSO 0%, 100 µM tamoxifen 100%; series mostly up to 91.7 µM;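 note: combined caspase 3 and 7 activity read by Caspase-Glo luminescence; cells exposed to compound for 16 h before the caspase read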
Procedure, shortened: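 Caspase 3/7 activation measured by Caspase-Glo 3/7 luminescence (20 min, room temperature) following 16 h exposure of mesangial cells (1000/well); AC50 from Hill-equation fit, normalized to DMSO and 100 uM tamoxifen.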

[8] = Cellular Toxicity (caspase-3) SK-N-SH (AID 661); conditions: SK-N-SH caspase-3 activation, qHTS, DMSO as zero, staurosporine as full; series mostly up to 91.7 µM;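 note: cells exposed to compound for 16 hours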
Procedure, shortened: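 Caspase 3/7 activation was read by luminogenic substrate cleavage after 16 hour treatment of SK-N-SH cells. Signal was scaled between DMSO and 10 uM staurosporine, and concentration-response data were fitted with the Hill equation for AC50.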

[9] = Cellular Toxicity (caspase-3) H-4-II-E (AID 663); conditions: H-4-II-E rat hepatoma, scaled: DMSO 0%, 100 µM tamoxifen 100%; series mostly up to 92.2 µM;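 note: cells exposed to compound for 16 hr before readout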
Procedure, shortened: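 H-4-II-E rat hepatoma, 1500 cells/well, 5 hr settle at 37 °C; compound 16 hr, 37 °C, complete medium; Caspase-Glo 3/7, 20 min RT; luminescence. DMSO = 0%, 100 uM tamoxifen = 100%; Hill-equation AC50.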

[10] = Cellular Toxicity (caspase-3) Hek293 (AID 664); conditions: HEK293 caspase-3 activation, DMSO = 0%, 100 µM tamoxifen = 100%; series mostly up to 92.2 µM;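 note: cells exposed to compound for 16 h at 37 °C before readout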
Procedure, shortened: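 Concentration-response qHTS: caspase 3/7 activation measured by luminescent aminoluciferin substrate cleavage after 16 h compound exposure of Hek 293 cells. AC50 from Hill equation, with DMSO as basal and 100 uM tamoxifen as 100%.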

[11] = Cellular Toxicity (caspase-3) N2a (AID 665); conditions: N2a cells, luminescence, normalized: DMSO 0%, 10 µM staurosporine 100%; series mostly up to 92.2 µM;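 note: compound exposure lasted 16 h at 37 °C before readout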
Procedure, shortened: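 Caspase-3/7 activation measured as luminescence from Caspase-Glo reagent (1 h, room temperature) after 16 h compound exposure of mouse N2a cells. AC50 values from Hill-equation concentration-response, scaled between DMSO and 10 uM staurosporine.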

[12] = Cellular Toxicity (caspase-3) NIH 3T3 (AID 666); conditions: NIH 3T3 caspase-3 activation, apoptosis/toxicity, 0% DMSO, 100% is 100 µM tamoxifen; series mostly up to 92.2 µM;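 note: caspase signal read after 16 h compound exposure; 0% = DMSO basal and 100% = 100 µM tamoxifen stimulation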
Procedure, shortened: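 Caspase-Glo 3/7 luminescence reported caspase activation in 1000 NIH 3T3 cells/well after 16 h compound exposure at 37 C. DMSO set basal and 100 uM tamoxifen set 100% stimulation; concentration-response modeled with the Hill equation for AC50.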

[13] = Cellular Toxicity (caspase-3) Renal Proximal Tubule (AID 667); conditions: renal proximal tubule cells; series mostly up to 91.7 µM;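 note: cells exposed to compound for 16 hours at 37 °C before detection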
Procedure, shortened: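 AC50 derived by standard Hill fit of concentration-response data, normalized between DMSO basal and 10 uM staurosporine as 100% stimulation. Cells: primary rat kidney proximal tubule, 16 h treatment at 37 °C.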

[14] = molecular target: Peroxisome proliferator-activated receptor alpha (Homo sapiens) (UniProt Q07869); assay: qHTS assay for small molecule agonists of the peroxisome proliferator-activated receptor alpha (PPARalpha) signaling pathway (AID 651778); conditions: PathHunter PPARalpha complementation, chemiluminescence, 6 h; stronger effect = higher value; note: % of control where 0% means no effect
Chain of Peroxisome proliferator-activated receptor alpha (Homo sapiens) (Q07869 whole entry, looked up, the tested form may be a part): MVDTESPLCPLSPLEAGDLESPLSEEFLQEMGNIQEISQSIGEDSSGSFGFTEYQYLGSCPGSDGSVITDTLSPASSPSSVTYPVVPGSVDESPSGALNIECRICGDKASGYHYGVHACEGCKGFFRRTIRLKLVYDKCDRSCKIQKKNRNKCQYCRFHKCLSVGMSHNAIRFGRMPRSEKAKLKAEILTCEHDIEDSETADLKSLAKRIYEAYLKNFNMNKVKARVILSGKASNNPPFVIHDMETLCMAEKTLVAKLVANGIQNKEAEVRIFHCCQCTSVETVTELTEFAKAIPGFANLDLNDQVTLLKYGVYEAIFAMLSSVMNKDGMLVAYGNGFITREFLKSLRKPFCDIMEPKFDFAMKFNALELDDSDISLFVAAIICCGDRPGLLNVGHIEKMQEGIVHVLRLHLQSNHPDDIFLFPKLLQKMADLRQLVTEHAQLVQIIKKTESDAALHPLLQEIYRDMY
Procedure, shortened: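 Enzyme-fragment complementation assay in which ligand-bound PPARalpha translocates and forms an active enzyme that generates chemiluminescence. Cells were plated overnight, exposed to compound for 6 hr at 37 C, and then given detection reagent for 60 min at room temperature.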

[15] = molecular target: Nuclear receptor ROR-gamma (Homo sapiens) (UniProt P51449); assay: qHTS assay for small molecule antagonists of the retinoid-related orphan receptor gamma (ROR-gamma) signaling pathway (AID 651802); conditions: ROR-gamma antagonist cell reporter assay; series mostly up to 92.2 µM;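 note: CHO cells with doxycycline-induced ROR-gamma expression; luciferase reporter luminescence driven by ROR response element; % is set by controls: 0 for no effect and ±100 for the full control effect; nearly all actives have a fitted effect of over 60% in size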
Chain of Nuclear receptor ROR-gamma (Homo sapiens) (P51449 whole entry, looked up): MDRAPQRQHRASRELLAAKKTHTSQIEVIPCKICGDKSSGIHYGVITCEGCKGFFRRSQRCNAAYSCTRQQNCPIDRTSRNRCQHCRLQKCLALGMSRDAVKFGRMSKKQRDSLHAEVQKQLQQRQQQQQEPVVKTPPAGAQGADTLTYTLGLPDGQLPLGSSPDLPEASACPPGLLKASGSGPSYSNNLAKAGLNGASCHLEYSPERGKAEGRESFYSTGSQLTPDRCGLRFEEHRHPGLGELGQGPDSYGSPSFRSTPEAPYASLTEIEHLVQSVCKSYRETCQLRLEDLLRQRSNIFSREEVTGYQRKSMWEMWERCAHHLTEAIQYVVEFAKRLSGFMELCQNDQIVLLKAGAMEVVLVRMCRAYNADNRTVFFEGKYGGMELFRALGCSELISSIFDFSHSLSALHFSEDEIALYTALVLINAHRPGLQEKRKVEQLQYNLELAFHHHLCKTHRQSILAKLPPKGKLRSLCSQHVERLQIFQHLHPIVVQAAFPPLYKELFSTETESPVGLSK
Procedure, shortened: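 Luminescence (One-Glo, 30 min RT) measured 16 h after compound addition and doxycycline induction at 37C. Reporter: RORE-luciferase under TET-inducible ROR-gamma in CHO cells.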

[16] = qHTS assay for small molecule agonists of the antioxidant response element (ARE) signaling pathway measured by Nrf2-dependant transcriptional activity (AID 720636; active = well fitted curve in the direction sought with a large enough effect in the repeat runs; an effect the other way counts as inactive or inconclusive;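 note: HepG2 cells with an ARE-driven luciferase reporter; % of control where 0% means no effect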); conditions: ARE-luc HepG2, Nrf2 luciferase reporter, 16 h; series mostly up to 92.4 µM
Procedure, shortened: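 In HepG2 cells engineered with an Nrf2-responsive luciferase gene, ARE induction was quantified as luminescence after 16 hr compound treatment at 37 C.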

[17] = qHTS assay for small molecule antagonists of the retinoid-related orphan receptor gamma (ROR-gamma) signaling pathway - cell viability counter screen (AID 720652; active = well fitted curve in the direction sought with a large enough effect in the repeat runs; an effect the other way counts as inactive or inconclusive;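 note: CHO reporter cells with doxycycline-induced ROR-gamma expression; compound exposure lasted 16 hr before ATP read; % is set by controls: 0 for no effect and ±100 for the full control effect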); conditions: RORgamma reporter cell line viability counter screen; series mostly up to 92.2 µM
Procedure, shortened: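 Cytotoxicity counter screen: intracellular ATP (CellTiter-Glo luminescence) measured in the doxycycline-induced CHO RORE-luciferase reporter line after 16 hr compound exposure at 37 C, 5% CO2.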

[18] = qHTS assay for small molecule agonists of the antioxidant response element (ARE) signaling pathway measured by Nrf2-dependant transcriptional activity - cell viability counter screen (AID 720653; active = well fitted curve in the direction sought with a large enough effect in the repeat runs; an effect the other way counts as inactive or inconclusive; note: % is set by controls: 0 for no effect and ±100 for the full control effect); conditions: ARE-bla HepG2 viability, CellTiter-Glo ATP luminescence, 16 h; max response: stronger effect = lower value
Procedure, shortened: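 ARE-bla HepG2 cells treated with compounds for 16 h at 37C; this counter screen measures viability as intracellular ATP by CellTiter-Glo luminescence after 30 min at room temperature.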

[19] = qHTS assay for cell viability of HEK293 cells (AID 743288); conditions: ATP luminescence (CellTiter-Glo), 18 h; max response: stronger effect = lower value; note: % is set by controls: 0 for no effect and ±100 for the full control effect; nearly all actives have a fitted effect of over 50% in size
Procedure, shortened: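 Viable-cell counts were inferred from luciferase-based ATP content in HEK293 cells seeded at 2,000/well, pre-incubated ≥5 h, then dosed with DMSO-solubilised compounds for 18 h at 37 C.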

[20] = qHTS assay for small molecule activators of the human pregnane X receptor (PXR) signaling pathway (AID 720659; call rule not given here; note: 0% is about no effect); conditions: DPX-2 HepG2 CYP3A4-luciferase, 24 h; series mostly up to 92.3 µM

Cc1ccccc1O
inactive: outcome [1] | outcome [2] | outcome [3] | outcome [4] | outcome [5] | outcome [6] | outcome [7] | outcome [8] | outcome [9] | outcome [10] | outcome [11] | outcome [12] | outcome [13] | max response [14] -1.66% and -0.689% | Potency [15] | Potency [16] | outcome [17] | max response [18] -2.37% and 9.1% | max response [19] -5.04% and -4.42% | outcome [20]
